About 83,000 compounds went through this panel and 20% of them were active in at least one assay; those are over-represented in the sample as a whole.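 The test compound was applied at a single concentration to cells in 96-well plates for 48 hours, and percent growth was recorded.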 Activity calls are given as the source filed them. How the source made its calls: active means growth percent below 10; inactive means the rest.
Legend:
Experiment in all cases: NCI-60 one-dose screen, 48 h (100 = growth as untreated, 0 = no growth, -100 = all killed)
Conditions in all cases: 10 µM unless noted
SK-MEL-2 melanoma = test system: SK-MEL-2 melanoma
EKVX NSCLC = test system: EKVX NSCLC
SN12C renal = test system: SN12C renal
UO-31 renal = test system: UO-31 renal
TK-10 renal = test system: TK-10 renal
ACHN renal = test system: ACHN renal
CAKI-1 renal = test system: CAKI-1 renal
CCRF-CEM leukemia = test system: CCRF-CEM leukemia
MOLT-4 leukemia = test system: MOLT-4 leukemia
SR leukemia = test system: SR leukemia
RPMI-8226 leukemia = test system: RPMI-8226 leukemia
OVCAR-8 ovarian = test system: OVCAR-8 ovarian
OVCAR-5 ovarian = test system: OVCAR-5 ovarian
OVCAR-4 ovarian = test system: OVCAR-4 ovarian
SK-OV-3 ovarian = test system: SK-OV-3 ovarian
IGROV1 ovarian = test system: IGROV1 ovarian
OVCAR-3 ovarian = test system: OVCAR-3 ovarian
HS 578T breast = test system: HS 578T breast
NCI/ADR-RES ovarian = test system: NCI/ADR-RES ovarian
A498 renal = test system: A498 renal

Measured: growth

CN1CCN(c2ccc(Nc3ncc4[nH]c(=O)n(Cc5ccccc5N)c4n3)cc2)CC1
inactive: SK-MEL-2 melanoma 104% | EKVX NSCLC 102% | SN12C renal 86.5% | UO-31 renal 62.5% | TK-10 renal 86.4% | ACHN renal 89.9% | CAKI-1 renal 66.4% | CCRF-CEM leukemia 96.4% | MOLT-4 leukemia 93.4% | SR leukemia 91% | RPMI-8226 leukemia 105% | OVCAR-8 ovarian 98.4% | OVCAR-5 ovarian 79.1% | OVCAR-4 ovarian 93.6% | SK-OV-3 ovarian 81.3% | IGROV1 ovarian 77.6% | OVCAR-3 ovarian 102% | HS 578T breast 69.8% | NCI/ADR-RES ovarian 102%

CCCC1Cc2cc(-n3nc(C)c4c3CC(C)(C)CC4=O)cc(NC3CCC(O)CC3)c2C(=O)N1 (stereo unspecified)
inactive: SK-MEL-2 melanoma 48.7% | EKVX NSCLC 62.8% | SN12C renal 38% | UO-31 renal 28.9% | TK-10 renal 38.2% | ACHN renal 29.3% | CAKI-1 renal 30.4% | CCRF-CEM leukemia 35% | MOLT-4 leukemia 16.8% | SR leukemia 29.5% | RPMI-8226 leukemia 51% | OVCAR-8 ovarian 40.3% | OVCAR-5 ovarian 58.8% | OVCAR-4 ovarian 62.5% | SK-OV-3 ovarian 17.1% | IGROV1 ovarian 24.7% | OVCAR-3 ovarian 52.6% | HS 578T breast 59.1% | NCI/ADR-RES ovarian 47%

CCCCCCC/C=N/NC(=O)c1ccc(-n2cc(-c3ccccc3)nn2)cc1
inactive: SK-MEL-2 melanoma 98.9% | EKVX NSCLC 90.5% | SN12C renal 93.4% | UO-31 renal 71% | TK-10 renal 110% | ACHN renal 79.1% | CAKI-1 renal 75.8% | CCRF-CEM leukemia 86.3% | MOLT-4 leukemia 85.9% | SR leukemia 79.4% | RPMI-8226 leukemia 94.3% | OVCAR-8 ovarian 95.6% | OVCAR-5 ovarian 89.9% | OVCAR-4 ovarian 93.1% | SK-OV-3 ovarian 87.8% | IGROV1 ovarian 74.9% | OVCAR-3 ovarian 102% | HS 578T breast 91.3% | NCI/ADR-RES ovarian 86.9%

CC1(C)CC(=O)C2=C(C1)OC(C(=O)c1ccccc1)C2c1cccc(Oc2ccccc2)c1 (stereo unspecified)
inactive: SK-MEL-2 melanoma 25% | EKVX NSCLC 36.4% | SN12C renal 38.7% | UO-31 renal 15.6% | TK-10 renal 63.8% | ACHN renal 32.7% | CAKI-1 renal 41.6% | CCRF-CEM leukemia 34.5% | MOLT-4 leukemia 12.2% | SR leukemia 26.2% | RPMI-8226 leukemia 34.6% | OVCAR-8 ovarian 48.5% | OVCAR-5 ovarian 88.7% | OVCAR-4 ovarian 28.6% | SK-OV-3 ovarian 64% | IGROV1 ovarian 89.5% | OVCAR-3 ovarian 64.2% | HS 578T breast 68.4% | NCI/ADR-RES ovarian 38.3%

COc1cccc(/C=C/C(=O)/C=C(/C=C/c2cccc(OC)c2OC)OB(F)F)c1OC
active: CCRF-CEM leukemia 7.53%
inactive: SK-MEL-2 melanoma 110% | EKVX NSCLC 87.7% | SN12C renal 43% | UO-31 renal 37.8% | TK-10 renal 68% | ACHN renal 19.6% | CAKI-1 renal 35.8% | A498 renal 122% | SR leukemia 15.2% | RPMI-8226 leukemia 23.6% | OVCAR-8 ovarian 16.7% | OVCAR-5 ovarian 64% | OVCAR-4 ovarian 50.7% | SK-OV-3 ovarian 97% | IGROV1 ovarian 33.7% | OVCAR-3 ovarian 10.8% | HS 578T breast 38.3% | NCI/ADR-RES ovarian 19.6%

CN1/C(=C/C=C/c2n(Cc3ccc4ccccc4c3)c(Cl)c(Cl)[n+]2Cc2ccc3ccccc3c2)Oc2ccccc21
inactive: MOLT-4 leukemia 91.1% | SR leukemia 95.3% | NCI/ADR-RES ovarian 33.4%
active: SK-MEL-2 melanoma -87.9% | EKVX NSCLC -91.7% | SN12C renal -92.9% | UO-31 renal -93.1% | TK-10 renal -90.5% | ACHN renal -96.6% | CAKI-1 renal -94.1% | CCRF-CEM leukemia -52.7% | RPMI-8226 leukemia -53.1% | OVCAR-8 ovarian -86.1% | OVCAR-5 ovarian -83.1% | OVCAR-4 ovarian -70.7% | SK-OV-3 ovarian -57.2% | IGROV1 ovarian -80.4% | OVCAR-3 ovarian -83.8% | HS 578T breast -44.4%

CN1CCN(Cn2nc(-c3cc(Cl)cc(Cl)c3Cl)oc2=S)CC1
inactive: SK-MEL-2 melanoma 95.3% | EKVX NSCLC 102% | SN12C renal 93.9% | UO-31 renal 138% | TK-10 renal 110% | ACHN renal 98.1% | CAKI-1 renal 59.5% | CCRF-CEM leukemia 272% | MOLT-4 leukemia 122% | SR leukemia 70.4% | RPMI-8226 leukemia 160% | OVCAR-8 ovarian 96% | OVCAR-5 ovarian 93.6% | OVCAR-4 ovarian 92.8% | SK-OV-3 ovarian 100% | IGROV1 ovarian 97.8% | OVCAR-3 ovarian 99.2% | HS 578T breast 91.2% | NCI/ADR-RES ovarian 99%

Cn1ccnc1C(=O)/C=C/c1ccc(C(=O)Nc2ccccc2F)cc1
inactive: SK-MEL-2 melanoma 76.2% | EKVX NSCLC 32.4% | UO-31 renal 34.9% | TK-10 renal 44.7% | ACHN renal 21.1% | CAKI-1 renal 25.8% | A498 renal 17.9% | OVCAR-5 ovarian 18% | OVCAR-4 ovarian 37.7% | SK-OV-3 ovarian 51.9% | IGROV1 ovarian 13.5% | HS 578T breast 17.1% | NCI/ADR-RES ovarian 21.7%
active: SN12C renal 8.08% | CCRF-CEM leukemia 3.74% | SR leukemia 6.83% | RPMI-8226 leukemia 9.83% | OVCAR-3 ovarian -4.52%
